Data reported in PubChem BioAssay AID2242 (National Center for Advancing Translational Sciences (NCATS), 2010).
Out of some 200,000 compounds screened, about 720 (0.36%) were called active. Inconclusive results (about 8%) are left out. The call rests on the fitted dose curve; in most records, active means well fitted activation curve with a large enough effect; inconclusive means small, poorly fitted or top-dose-only effect, or effect the other way, or another doubt; inactive means flat fitted curve, though single readings scatter. Some of the results follow.

Biological target: Lysosomal alpha-glucosidase (Homo sapiens) (UniProt P10253)
Assay: qHTS Assay for Activators of Human alpha-Glucosidase as a Potential Chaperone Treatment of Pompe Disease; further: nearly all actives have a fitted effect of over 80% in size
Settings: purified enzyme, 4-MU-alpha-glucoside fluorescence, 20 min; series mostly up to 76.9 µM
Summary of the method: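 Fluorogenic assay, 4 nM enzyme, 400 uM 4-methylumbelliferyl-[…], pH 5.0 citrate/phosphate buffer with 0.005% Tween-20, compounds up to 77 uM, 20 min at room temperature. NaOH/glycine stop, Ex 365/Em 440 nm; AC50 from Hill fits.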
Potency means the concentration at half of the fitted maximal effect.

Potency, inactive:
CCOC(=O)/C(C#N)=C/c1cn(CCC(=O)O)nc1-c1ccc(Br)cc1

Potency, active:
C=CCn1c(N)c(S(=O)(=O)c2cccs2)c2nc3ccccc3nc21 35.5 µM
CCN(CC)Cc1c(O)ccc2c(C)c(CC(=O)OC)c(=O)oc12 35.5 µM
O=C(O)c1cc(-c2ccc(Cl)s2)nc2ccccc12 35.5 µM
COc1ccc(CNc2oc(-c3cccc4ccccc34)nc2C#N)cc1 28.2 µM
CCSc1ccc(-c2nn(-c3ccccc3)cc2/C=C(/C#N)C(=O)NCCCOC)cc1 35.5 µM
Cc1csc2ncc(C(=O)Nc3ccon3)c(=O)n12 35.5 µM
Cc1c(C)c2cc(Cl)c(O)c(CN3CCN(C)CC3)c2oc1=O 25.1 µM
O=c1oc2c(CN3CCN(CCO)CC3)c(O)ccc2cc1-c1ccccn1 31.6 µM
COCCn1c(N)c(S(=O)(=O)c2cccs2)c2nc3ccccc3nc21 35.5 µM
O=C(c1cc2c(=O)n3ccccc3nc2s1)N1CCN(Cc2ccc3c(c2)OCO3)CC1 35.5 µM
O=S(=O)(c1ccc(N2CCC(c3ccc(Cl)cc3)=N2)cc1)N(CCO)CCO 35.5 µM
CC(=O)Oc1ccc2c(C)cc(=O)oc2c1 35.5 µM
COC(=O)C1=C(C)NC2=C(C(=O)CCC2)C1c1cccc(C)n1 (centres undefined) 28.2 µM
CCCC(=O)Oc1ccc2c(C)cc(=O)oc2c1 35.5 µM
CCSc1nnc(-c2cc3c(s2)-c2ccccc2CC3)o1 31.6 µM
N#Cc1c(N)n(CCNC(=O)c2cccs2)c2nc3ccccc3nc12 35.5 µM
CCOC(=O)c1c(N)n(CCOC(=O)c2cccs2)c2nc3ccccc3nc12 31.6 µM
CCOc1cc(C2C3=C(CCCC3=O)N(CCC(=O)O)C3=C2C(=O)CCC3)ccc1OS(=O)(=O)c1ccc(C)cc1 35.5 µM
CCCc1cc(=O)[nH]c(SCC(=O)c2cc(C)n(CCC)c2C)n1 39.8 µM
c1ccc2c(NCC3CCCO3)nc(N3CCCCC3)nc2c1 (centres undefined) 39.8 µM
CCc1c(C)c2cc(Cl)c(O)c(CN(C)C)c2oc1=O 31.6 µM
Cc1cc(=O)oc2c(CN(CC(C)C)CC(C)C)c(O)ccc12 31.6 µM
CC1=C(C#N)C(c2cccnc2)C2=C(CCCC2=O)N1 (centres undefined) 25.1 µM
CC1=C(C#N)C(c2cccnc2)C2=C(CC(C)(C)CC2=O)N1 (centres undefined) 28.2 µM
COC(=O)Nc1nnc(/C=C/c2ccccc2)s1 31.6 µM
Cc1cccc(-c2cc3nc(-c4ccccc4)cc(N4CCC5(CC4)OCCO5)n3n2)c1 35.5 µM
CCOC(=O)c1cc2ccc(OC)cc2oc1=O 31.6 µM
CCOC(=O)c1cnc2sc3c(n2c1=O)CCCC3 39.8 µM
COc1cccc(-c2cc(C(F)(F)F)c(C#N)c(=O)[nH]2)c1 35.5 µM
CCCCC(NS(=O)(=O)c1ccc(C)cc1)C(=O)Oc1ccc2c3c(c(=O)oc2c1)CCC3 (centres undefined) 31.6 µM
CN(C)Cc1c(O)c(Cl)cc2c3c(c(=O)oc12)CCCC3 35.5 µM
COCCn1c(N)c(C(=O)NCC2CCCO2)c2nc3ccccc3nc21 (centres undefined) 35.5 µM
C=CCNc1oc(/C=C/c2ccccc2)nc1C#N 35.5 µM
Cc1ccc(S(=O)(=O)NC(CC(C)C)C(=O)Oc2ccc3c4c(c(=O)oc3c2)CCC4)cc1 (centres undefined) 35.5 µM
Cc1cc(C)c2c(n1)nn1c(NCCOCCO)cc(C)nc21 35.5 µM
C=CCSc1nnc(-c2cc3c(s2)-c2ccccc2CC3)o1 25.1 µM
CCOC(=O)c1cc(C(=O)OCC)c2ccccn2c1=O 35.5 µM
COC(=O)C1=CN(C)C=C(C(=O)OC)C1c1ccccc1Cl 31.6 µM
COCCn1c(N)c(C(=O)OCc2ccccc2)c2nc3ccccc3nc21 31.6 µM
Cc1cc(NCCCn2ccnc2)n2c(nc3ccccc32)c1C#N 35.5 µM
COc1ccc2cc3cc(C(=O)NCC4CCCO4)oc3nc2c1 (centres undefined) 35.5 µM
COc1ccc(OC)c(C=Nc2ccccc2-c2nc3ccccc3[nH]2)c1 28.2 µM
CSc1nc2oc3c(c2c2nncn12)CC(C)(C)SC3 39.8 µM
CCCCCn1c(=O)c(-c2nc3ccccc3[nH]2)c(O)c2ccccc21 39.8 µM
O=c1cccc2n1Cc1cc3ccccc3nc1-2 35.5 µM
O=c1oc2ccccc2cc1-c1nc2ccccc2o1 31.6 µM
CC(=O)Oc1cc(OC(C)=O)c2c(C)cc(=O)oc2c1 35.5 µM
COC(=O)c1c(N)n(CCCN2CCOCC2)c2nc3ccccc3nc12 31.6 µM
CCOC(=O)CC1C(=O)NCCN1C(=O)c1cc2c(=O)n3ccccc3nc2s1 (centres undefined) 35.5 µM
COc1ccc(-c2n[nH]c(C(F)(F)F)c2-c2cc3ccccc3o2)c(O)c1 35.5 µM
CCCc1cc(=O)oc2c(CN3CCCC3)c(O)c(Cl)cc12 35.5 µM
COC(=O)CNC(=O)COC(=O)c1cc(Cl)cc(Cl)c1N 39.8 µM
N#Cc1c(-c2cccc(Br)c2)cc(-c2ccco2)[nH]c1=O 39.8 µM
CCCOc1cc(N(CC)CC)ccc1/C=C(/C#N)c1nc2ccc(C)cc2[nH]1 35.5 µM
COc1cccc(-c2cc3nc(-c4ccccc4)cc(N4CCC5(CC4)OCCO5)n3n2)c1 39.8 µM
CCOC(=O)C1=C(C)NC2=C(C(=O)CCC2)C1c1cn(Cc2ccc(Cl)cc2Cl)nc1-c1ccccc1 (centres undefined) 31.6 µM
Clc1ccc(-c2nc3ncccn3c2Cl)cc1 22.4 µM
COC(=O)C1=CNC=C(C(=O)OC)C1c1ccccc1Cl 31.6 µM
CCCCn1c(NS(=O)(=O)c2ccccc2)c(S(=O)(=O)c2ccc(C)cc2)c2nc3ccccc3nc21 35.5 µM
COc1ccc(CCNC(=O)CSc2nc(-c3ccc(OC)c(OC)c3)ccc2C#N)cc1 28.2 µM
O=Cc1cn(-c2ccccc2)nc1-c1cc2cc(O)ccc2oc1=O 35.5 µM
COc1ccc(-c2cn3cccnc3n2)cc1Br 35.5 µM
CCOC(=O)c1cc2c(=O)n3ccccc3nc2n(CC2CCCO2)c1=NC(C)=O (centres undefined) 35.5 µM
CCOC(=O)c1cc2c(=O)n3ccccc3nc2n(CCCOC)c1=NC(C)=O 35.5 µM
COCCn1c(=O)[nH]c2cc(C(=O)NCc3cccnc3)ccc2c1=O 35.5 µM
Cc1ccc(C)n1-c1nccc(-c2ccco2)n1 22.4 µM
Cc1c(O)c(CN2CCCC2)cc2c3c(c(=O)oc12)CCC3 39.8 µM
CCOP(=O)(OCC)c1nc(-c2cccc3ccccc23)oc1NCc1ccc(OC)cc1 35.5 µM
Cc1ccc(-c2cc(-c3ccccc3Cl)c(C#N)c(N)n2)o1 28.2 µM
CCCS(=O)(=O)n1nc(-c2ccc(Br)cc2)cc1N 39.8 µM
O=c1oc2c(CN3CCOCC3)c(O)c(Cl)cc2c2c1CCC2 35.5 µM
CCN1c2ccccc2-c2nc3ccccc3n2C1c1ccco1 (centres undefined) 35.5 µM
O=C(NC(=S)N(Cc1ccccc1)Cc1ccccc1)C1CCCCC1 39.8 µM
CCCN(CC(=O)Nc1ccc(Cl)cc1Cl)C(=O)/C=C/c1cc(OC)ccc1OC 31.6 µM
Cc1cc(=O)oc2cc(OCc3ccc(C(=O)N4CCN(c5ccccc5)CC4)cc3)ccc12 39.8 µM
COC(=O)c1ccc2nc(Nc3nc4ccc(F)cc4s3)sc2c1 12.6 µM
Cn1c(-c2cc3ccc(OC(=O)C(C)(C)C)cc3oc2=O)nc2ccccc21 39.8 µM
CNc1nnc(-c2ccc(N(C)C)cc2)s1 35.5 µM
Cc1ccc2c(c1)c1ncnc(N3CCC4(CC3)OCCO4)c1n2C 39.8 µM
COCCN1C=C(C(=O)OC)C(c2ccccc2C(F)(F)F)C(C(=O)OC)=C1 35.5 µM
O=C(c1cc2c(s1)-c1ccccc1OC2)N1CCc2ccccc2C1 35.5 µM
COCCn1c(=O)[nH]c2cc(C(=O)NC(C)C)ccc2c1=O 35.5 µM
Nc1c(C(=O)NCCN2CCOCC2)c2nc3ccccc3nc2n1-c1cccc(F)c1 35.5 µM
C=CCNc1oc(-c2cccc3ccccc23)nc1C#N 31.6 µM
O=C(Nc1c2ccccc2nc2ccccc12)C(Cl)(Cl)Cl 35.5 µM
Fc1ccc(C2=NN(c3ccccc3)C(c3ccco3)C2)cc1 (centres undefined) 35.5 µM
Cc1ccc2nc3c(cc(C#N)c(=O)n3CC3CCCO3)c(=O)n2c1 (centres undefined) 3.98 µM
N#Cc1c(C(F)(F)F)cc(-c2ccc(F)cc2)[nH]c1=O 35.5 µM
Cc1c(Cc2ccccc2)c(=O)oc2c(CN(C)C)c(O)c(Cl)cc12 35.5 µM
N#Cc1c(N)n(CCCN2CCOCC2)c2nc3ccccc3nc12 35.5 µM
c1ccn2c(c1)nc1c2nc2ccccn21 31.6 µM
CCCc1cc(=O)oc2c(CN3CCCC3)c(O)ccc12 35.5 µM
COc1cc(OC)c(-c2nc3ccccc3s2)cc1OC 35.5 µM
CCCCOc1ccccc1C1C(C(=O)OC)=CN(CC)C=C1C(=O)OC 35.5 µM
CCCCc1cc(=O)oc2c(CN(C)C)c(O)c(Cl)cc12 35.5 µM
Nc1ccc(-c2nc3ccc(-c4nc5ccccc5o4)cc3[nH]2)cc1 28.2 µM
CCOC(=O)C1CCN(C(=O)c2cc3c(=O)n4ccccc4nc3n2C)CC1 39.8 µM
CCc1cc(=O)oc2c(C)c(O)c(CN3CCCCC3)cc12 35.5 µM
